Reference: PubChem BioAssay AID1159580 (chemical genetic matrix, 2015)
Several values for one entry are separate records, joined by “and”; a condition that tells them apart may be missing. Equal entries are not always repeated. Out of some 5,500 compounds screened, about 2,000 (36%) were called active. Roughly 18% stayed inconclusive and do not appear here. No stated cut-off is given here; in the data, active means normalized growth mostly below about 0.91 (no sharp cut-off); inconclusive means no clear call, values can overlap the other calls; inactive means mostly above about 0.92. The list shows a part of the results.

Experiment: chemical genetic growth profiling, strain panel (AID 1159580);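 further: tested at 20 µM; growth read once vehicle control cultures reached saturation at 30 °C; 1 = growth at the plate median or of vehicle wells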
Conditions: S. cerevisiae deletion strains, growth OD

Measured: normalized growth

CCC(=O)OC1[C@@H]2CC3=C4CC(=O)O[C@@H](c5ccoc5)[C@]4(C)CCC3[C@@](C)(C2=O)[C@@H](CC(=O)OC)C1(C)C (stereo partly specified)
inactive: locus YAL021C, strain ccr4, stronger effect = lower value 1.03 | locus YAL026C, strain drs2, stronger effect = lower value 0.973 | locus YAL030W, strain snc1, stronger effect = lower value 0.998 | locus YBL061C, strain skt5, stronger effect = lower value 0.992 | locus YBR009C, strain hhf1, stronger effect = lower value 0.992 | locus YBR021W, strain FUR4, stronger effect = lower value 1.01 | locus YBR023C, strain chs3, stronger effect = lower value 0.995 | locus YBR171W, strain sec66, stronger effect = lower value 0.983 | locus YBR229C, strain ROT2, stronger effect = lower value 1 | locus YBR231C, strain swc5, stronger effect = lower value 0.989 | locus YBR279W, strain paf1, stronger effect = lower value 0.999 | locus YCL011C, strain gbp2, stronger effect = lower value 1.01 | locus YCL016C, strain dcc1, stronger effect = lower value 1.01 | locus YCL029C, strain bik1, stronger effect = lower value 1.02 | locus YCL061C, strain MRC1, stronger effect = lower value 0.998 | locus YCL069W, strain vba3, stronger effect = lower value 0.995 | locus YCR088W, strain abp1, stronger effect = lower value 0.996 | locus YDL005C, strain med2, stronger effect = lower value 0.978 | locus YDL035C, strain GPR1, stronger effect = lower value 1 | locus YDL040C, strain nat1, stronger effect = lower value 0.976 | locus YDL074C, strain BRE1, stronger effect = lower value 1.01 | locus YDL101C, strain DUN1, stronger effect = lower value 1 | locus YDL185W, strain tfp1, stronger effect = lower value 1.02 | locus YDL192W, strain arf1, stronger effect = lower value 1.01 | locus YDR001C, strain nth1, stronger effect = lower value 0.992 | locus YDR069C, strain doa4, stronger effect = lower value 0.982 | locus YDR101C, strain arx1, stronger effect = lower value 1.02 | locus YDR137W, strain rgp1, stronger effect = lower value 0.901 | locus YDR159W, strain sac3, stronger effect = lower value 0.991 | locus YDR162C, strain NBP2, stronger effect = lower value 0.999 | locus YDR195W, strain ref2 0.984 | locus YDR297W, strain sur2, stronger effect = lower value 0.994 | locus YDR318W, strain mcm21, stronger effect = lower value 1.01 | locus YDR334W, strain swr1, stronger effect = lower value 0.982 | locus YDR335W, strain msn5, stronger effect = lower value 0.996 | locus YDR388W, stronger effect = lower value 1.01 | locus YDR392W, strain spt3, stronger effect = lower value 0.837 | locus YDR502C, strain sam2, stronger effect = lower value 1.02 | locus YEL003W, strain gim4, stronger effect = lower value 0.989 | locus YEL037C, strain rad23, stronger effect = lower value 0.984 | locus YEL061C, strain CIN8 (second series), stronger effect = lower value 0.986 | locus YEL061C, strain CIN8, stronger effect = lower value 0.992 | locus YER015W, strain faa2, stronger effect = lower value 1 | locus YER016W, strain bim1, stronger effect = lower value 0.991 | locus YER110C, stronger effect = lower value 1.02 | locus YER111C, strain swi4, stronger effect = lower value 0.977 | locus YER155C, strain BEM2 (second series), stronger effect = lower value 1 | locus YER155C, strain BEM2, stronger effect = lower value 0.998 | locus YER167W, strain BCK2, stronger effect = lower value 0.994 | locus YFR010W, strain ubp6, stronger effect = lower value 0.984 | locus YGL078C, strain dbp3, stronger effect = lower value 1 | locus YGL086W, strain mad1, stronger effect = lower value 1 | locus YGL167C, strain pmr1, stronger effect = lower value 0.989 | locus YGL173C, strain kem1, stronger effect = lower value 0.979 | locus YGL227W, strain vid30, stronger effect = lower value 0.988 | locus YGL240W, strain doc1, stronger effect = lower value 0.99 | locus YGL248W, strain PDE1, stronger effect = lower value 1 | locus YGL253W, strain hxk2, stronger effect = lower value 0.954 | locus YGR135W, strain pre9, stronger effect = lower value 1.02 | locus YGR252W, strain gcn5, stronger effect = lower value 1.05 | locus YHR013C, strain ard1, stronger effect = lower value 0.966 | locus YHR027C, strain rpn1, stronger effect = lower value 0.988 | locus YHR030C, strain SLT2, stronger effect = lower value 1 and 0.969 | locus YHR079C, strain IRE1 (second series), stronger effect = lower value 1.01 | locus YHR079C, strain IRE1, stronger effect = lower value 0.987 | locus YHR094C, strain hxt1, stronger effect = lower value 1.01 | locus YHR129C, strain ARP1, stronger effect = lower value 1 | locus YHR142W, strain chs7, stronger effect = lower value 1.01 | locus YHR200W, strain rpn10, stronger effect = lower value 1.02 | locus YIL066C, strain RNR3, stronger effect = lower value 0.999 | locus YIL073C, strain SPO22, stronger effect = lower value 1.05 | locus YIL125W, strain kgd1, stronger effect = lower value 1.01 | locus YIR030C, strain dcg1, stronger effect = lower value 1.01 | locus YJL092W, strain hpr5, stronger effect = lower value 0.995 | locus YJL095W, strain BCK1 (second series), stronger effect = lower value 0.995 | locus YJL095W, strain BCK1, stronger effect = lower value 0.992 and 0.999 | locus YJL115W, strain asf1, stronger effect = lower value 0.989 | locus YJL129C, strain trk1, stronger effect = lower value 0.974 | locus YJL134W, strain LCB3, stronger effect = lower value 0.998 | locus YJL154C, strain vps35, stronger effect = lower value 0.996 | locus YJL164C, strain tpk1, stronger effect = lower value 1.01 | locus YJL166W, strain qcr8, stronger effect = lower value 1 | locus YJL168C, strain set2, stronger effect = lower value 1 | locus YJL187C, strain SWE1 (second series), stronger effect = lower value 1.01 | locus YJL187C, strain SWE1, stronger effect = lower value 0.998 | locus YJR043C, strain POL32, stronger effect = lower value 1.02
